# According to PubChem BioAssay AID1985 (Southern Research Specialized Biocontainment Screening …, 2009):
# Among all 2,300 compounds or so, about 1,000 (43%) were called active. The rule behind the calls is not given here. The set was probably picked from earlier hits. This is one part of the list. Results with a measured potency or affinity are listed apart.
# Test: PhoP regulon inhibitor project modified counter assay, GFP fluorescence readout, dose response (AID 1985)
# Settings: S. Typhi, 4 h; series mostly up to 150 µM
row,Compound,outcome
1,COc1ccc(Cl)cc1NC(=O)CN(C)CC(=O)Nc1ccccc1C(F)(F)F,inactive
2,Cn1nnnc1SCc1nnc(-c2ccccc2Br)o1,inactive
3,O=C(Nc1ccc(Cl)cc1)N1CCOC12CCC1(CC2)OCCO1,inactive
4,Cc1cc(=O)oc2cc(OCC(=O)NC3CCCC3)ccc12,inactive
5,COc1ccc(Nc2c3c(nc4ccccc24)CCC3)cc1,inactive
6,Cc1cccc(Nc2c3c(nc4ccccc24)CCC3)c1,inactive
7,Cc1ccc(CSc2nc3c(c(=O)[nH]2)CCC3)cc1,inactive
8,FC(F)(F)c1ccccc1NC1=NCCC1,inactive
9,CCCCNCCCOc1cccc(Cl)c1Cl,inactive
10,COc1ccccc1/C=N/N1C(=O)c2cccc3cccc(c23)C1=O,inactive
11,O=C(NC(=S)Nc1ccc(S(=O)(=O)Nc2nccs2)cc1)c1cccnc1,inactive
12,C=CCSc1nnc(NC(=O)CSc2nc3ccccc3o2)s1,inactive
13,CCOC(=O)c1nc2cc3n(c(CC(C)C)c-2c1C)CC(C)=C3C,inactive
14,NS(=O)(=O)c1ccc(CCNC(=O)C(=O)C2C(=O)Nc3ccccc32)cc1 (stereo not given),inactive
15,COc1ccccc1-c1cc2nc(C)c(CCC(=O)NC(C)CCc3ccco3)c(C)n2n1 (stereo not given),inactive
16,CC(C)C(=O)Nc1ccccc1-c1nc2ccccc2[nH]c1=O,inactive
17,COc1cccc(NC(=O)CN(C)C(C)C(=O)Nc2ccc(S(=O)(=O)N3CCOCC3)cc2)c1 (stereo not given),inactive
18,CCOC(=O)C(O)(NC(=O)c1cccnc1)C(F)(F)F (stereo not given),inactive
19,COc1ccc(N(C(=O)c2cccnc2)S(=O)(=O)c2ccc(F)cc2)cc1,inactive
20,O=C(Nc1ccc(S(=O)(=O)N2CCCC2)cc1)c1cccnc1,inactive
21,N/C(=N\OC(=O)COc1ccc2ccccc2c1)c1ccccn1,inactive
22,N/C(=N\OC(=O)C(c1ccccc1)c1ccccc1)c1ccncc1,inactive
23,O=C1CCCC2=C1C(c1ccncc1)Nc1ccccc1N2 (stereo not given),inactive
24,COCCNC(=O)Cn1cnc2c1c(=O)n(C)c(=O)n2C,inactive

row,Compound,outcome
1,c1ccc2sc(N3CN(CCN4CCOCC4)CN(c4nc5ccccc5s4)C3)nc2c1,inactive
2,CN1CCN(c2ccccc2NC(=O)c2sc3ccccc3c2Cl)CC1,inactive
3,CC1CCN(c2nc3ccc(C(=O)NCCCN4CCCCC4)cc3s2)CC1,inactive
4,COc1ccc2sc(N(CCCN(C)C)C(=O)c3ccc(S(=O)(=O)N4CCc5ccccc5C4)cc3)nc2c1,inactive
5,CN(C)CCOC(=O)c1sc2ccccc2c1Cl,inactive
6,COc1cc(CNCCCN2CCOCC2)c(Br)cc1OCC(=O)Nc1ccccc1C,inactive
7,CCc1c(C)nc2cc(-c3cc(OC)cc(OC)c3)nn2c1N1CCCC1,inactive
8,Cc1ccc(C2CC(=O)NC(SCCC(C)C)=C2C#N)cc1 (stereo not given),inactive
9,COc1ccc2c(c1)c1nc(SCC(C)C)n(CCO)c(=O)c1n2C,inactive
10,O=C(NCC1CCCO1)c1cc2ccccc2oc1=O (stereo not given),inactive
11,O=S(=O)(c1ccccc1)c1nc(-c2cccs2)oc1NCC1CCCO1 (stereo not given),inactive
12,O=C(O)c1ccc(CSc2nnnn2C2CCCCC2)cc1,inactive
13,Cc1cc(NC(=O)COC(=O)c2cccc(S(=O)(=O)N(C)C3CCCCC3)c2)no1,inactive
14,O=C(O)Cn1c(=O)c2c3c(sc2n(Cc2ccccc2F)c1=O)CCCC3,inactive
15,CC1(C)Oc2ccc3ccc(=O)oc3c2/C(=C/NCCN/C=C2\C(=O)C(C)(C)Oc3ccc4ccc(=O)oc4c32)C1=O,inactive
16,Cc1cccc(N(C(=O)CCC(=O)Nc2ccccn2)C(C(=O)NC(C)C)c2ccc(O)cc2)c1 (stereo not given),inactive
17,CCN1CCN(C(=O)c2cc3ccc(OC)cc3[nH]2)CC1,inactive
18,CCN1CCN(C(=O)/C=C/c2cccc(Cl)c2)CC1,inactive
19,CCN1CCN(C(=O)Cc2coc3cc(C)cc(C)c23)CC1,inactive
20,O=C(O)c1cc2cc(F)ccc2[nH]1,inactive
21,CN1CCN(C(=O)CSc2ccc(Cl)cc2)CC1,inactive
22,COC(=O)C(O)(c1c(C)[nH]n(-c2ccccc2)c1=O)C(F)(F)F (stereo not given),inactive
23,COc1cccc(C(c2c(C)[nH]n(-c3ccccc3)c2=O)c2c(C)[nH]n(-c3ccccc3)c2=O)c1O,inactive
24,Cc1c(-n2c(SCC(=O)C(C)(C)C)nc3ccccc3c2=O)c(=O)n(-c2ccccc2)n1C,inactive

row,Compound,outcome
1,CC(=O)NCCn1c(SCc2ccccc2C)nc2ccccc2c1=O,inactive
2,Cc1nc(SCC(=O)N2c3ccccc3Sc3ccccc32)n[nH]1,inactive
3,CC1(C)Cc2c(sc(NC(=O)COc3ccc(Cl)cc3)c2C(N)=O)C(C)(C)N1,inactive
4,CCC1Oc2ccc(C)cc2N(CC(=O)NCC2COc3ccccc3O2)C1=O (stereo not given),inactive
5,COc1ccccc1NC(=O)CN1CCC(c2nc3ccc(C)cc3[nH]2)CC1,inactive
6,COc1ccc(C)cc1NC(=O)C1CCN(S(=O)(=O)c2c(C)noc2C)CC1,inactive
7,COc1ccccc1-n1nc(C(=O)NCc2ccco2)c2ccccc2c1=O,inactive
8,CC1CCN(CCCNC(=O)c2ccc3c(=O)n(Cc4ccc(Cl)cc4)c(=S)[nH]c3c2)CC1,inactive
9,O=C(O)CC12CC3CC(C1)CC(n1ncc(NCC4CCCO4)c(Cl)c1=O)(C3)C2 (stereo not given),inactive
10,CCOC(=O)c1nc(C)n(-c2cc(Cl)ccc2Cl)n1,inactive
11,Cc1ccc(CN2C3=NCCN3c3ccccc32)cc1,inactive
12,O=C(CN1C2=NCCN2c2ccccc21)c1ccco1,inactive
13,COc1cccc2[nH]c3c(N4CCN(Cc5ccc6c(c5)OCO6)CC4)ncnc3c12,inactive
14,O=c1cc(-c2ccccc2)nc(N2CCN(Cc3ccccc3)CC2)[nH]1,inactive
15,c1cc2c(cc1Oc1nc(N3CCOCC3)nc(N3CCOCC3)n1)OCO2,inactive
16,Cc1ccc2nc3c(c(N)c2c1)CCN3C,inactive
17,CC(C)N=C(N)N=C(N)Nc1ccc(Cl)cc1,inactive
18,Cc1cc(NCCCn2ccnc2)n2ncc(-c3ccccc3)c2n1,inactive
19,C[C@@H](C(=O)NC1CCCC1)N1C(=O)N2CCc3c([nH]c4ccccc34)[C@@]2(C)C1=O,inactive
20,O=S1(=O)CC=C(CSC(=S)NC2CCS(=O)(=O)C2)C1 (stereo not given),inactive
21,CCc1cc(CNC(=O)C2CCC(=O)N(Cc3cccc(F)c3)C2)on1 (stereo not given),inactive
22,CC(C)NC(=O)CN1CCN(Cc2nc(C(c3ccccc3)c3ccccc3)no2)CC1,inactive
